Assay outcomes (PubChem)
Shown are actives, neighbours in structure and some others; about 27% of the full set was active somewhere.
CYP2C9 act = human CYP2C9 activators, primary screen, biochemical, luminescence. Cytochrome P450 2C9 (Homo sapiens), P11712. recombinant CYP2C9, luciferin-H conversion; stronger effect = higher value; factor 1 = untreated enzyme, 0 = blocked. activation factor at 5 µM. 1.4% of 96,000 active;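 active = activation factor of 2 or more for CYP2C9 at a 5 µM dose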
Target sequence (P11712 whole entry, looked up): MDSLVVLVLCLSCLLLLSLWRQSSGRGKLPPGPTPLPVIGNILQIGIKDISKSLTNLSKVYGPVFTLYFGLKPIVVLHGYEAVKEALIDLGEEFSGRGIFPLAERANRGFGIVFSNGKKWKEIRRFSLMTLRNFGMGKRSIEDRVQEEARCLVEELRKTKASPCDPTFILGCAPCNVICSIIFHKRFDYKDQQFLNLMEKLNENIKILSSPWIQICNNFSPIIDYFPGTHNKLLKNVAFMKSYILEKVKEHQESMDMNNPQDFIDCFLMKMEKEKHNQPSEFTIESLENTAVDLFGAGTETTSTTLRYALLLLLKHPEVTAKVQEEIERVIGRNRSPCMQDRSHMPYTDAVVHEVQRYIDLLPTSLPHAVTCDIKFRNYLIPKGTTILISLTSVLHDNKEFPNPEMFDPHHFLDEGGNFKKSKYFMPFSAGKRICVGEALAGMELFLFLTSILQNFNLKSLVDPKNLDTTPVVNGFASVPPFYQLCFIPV
EphB4 antag = EphB4-ephrin-B2 interaction antagonists, primary screen, biochemical, TNYL-RAW peptide probe, fluorescence polarization | AID 720, 2007 | 0.15% of 97,000 active | inhibition, % at 7 µM | EphB4 LBD / TNYL-RAW-Alexa532 peptide | Ephrin type-B receptor 4 (Homo sapiens), P54760;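 active = inhibition above the screen-wide mean inhibition plus 3 SD, cut at about 15% in these data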
CYP2C9 inh = blockers of cytochrome P450 2C9 activity – biochemical, luminescence, ADME assay, primary screen. P11712. CYP2C9 Supersomes, luciferin-H conversion. inhibition, % at 5 µM. 20% of 96,000 active;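 active = blocking of liver enzyme CYP2C9 beyond about 50% at 5 µM, limit read from the data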
CYP2C19 inh = blockers of cytochrome P450 2C19 activity – biochemical, luminescence, ADME assay, primary screen. P33261. CYP2C19 Supersomes, luciferin-H EGE luminescence, 30 min. AID 778, 2007. 21% of 96,000 active. inhibition, % at 5 µM;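 active = CYP2C19 inhibition above a set limit at 5 µM in the primary screen, cut at about 50% in these data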
CYP2C19 act = human CYP2C19 activators, primary screen, biochemical, luminescence | Cytochrome P450 2C19 (Homo sapiens), P33261 | recombinant CYP2C19, luciferin-H EGE luminescence; stronger effect = higher value; 0 = fully inhibited enzyme, 1 = untreated enzyme | activation factor at 5 µM | 96,000 tested, under 10 active | AID 1025, 2008;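 active = activation factor of at least 2 at 5 µM in the primary screen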
Hits are given with their value; – = inactive; · = no result shown.

SMILES	CYP2C9 act	EphB4 antag	CYP2C9 inh	CYP2C19 inh	CYP2C19 act
c1ccc(-c2nn3c(-c4ccco4)nnc3s2)nc1	–	–	–	–	–
O=C(c1ccc(Cl)cc1)c1cc(-c2ccccn2)c(N2CCOCC2)s1	–	–	–	–	–
O=C(CSc1c[nH]c2ccccc12)NCc1ccc2c(c1)OCO2	–	–	96	100	–
CCCOC(=O)C1[C@H]2C(=O)N(Cc3ccco3)C[C@]23C=C[C@H]1O3 (stereo partly drawn)	–	–	–	–	–
O=C(NCc1ccco1)c1cc(-c2cccnc2)nc2ccccc12	–	·	70	–	–
Brc1ccc(NC2=Nc3ccccc3CC2)cc1	–	–	–	52.3	–
CCC(C)Nc1nc(SC(C(C)=O)C(C)=O)nc(N(C)C)n1 (stereo not drawn)	–	–	62	52	–
O=C(Nc1cccc(-c2cn3ccccc3n2)c1)c1cccc(Cl)c1	–	–	84	–	–
O=C(Nc1cccc(-c2cn3ccccc3n2)c1)c1cnccn1	·	–	·	·	·
Nc1nonc1-c1noc(-c2ccccc2Br)n1	–	–	–	67	–
Cc1nc(C(=O)Nc2ccc(Cl)cc2)nn1-c1ccc([N+](=O)[O-])cc1	–	–	–	–	–
Cc1ccc(CNCc2cc3c(C(C)(C)C)nn(-c4ccccc4)c3[nH]c2=O)cc1	–	–	–	–	–
CCCCC(C(=O)NC1CCCC1)N(Cc1ccco1)C(=O)Cn1nnc(-c2ccc(F)cc2)n1 (stereo not drawn)	–	–	92.3	92.2	–
O=S(=O)(Cc1ccccc1)N1CCc2ccccc2C1	3.7	–	–	97	–
O=C(CSc1nc2c([nH]c3ccccc32)c(=O)n1-c1ccccc1)N1CCOCC1	–	·	–	–	–
CC(C)OC(=O)CSc1nnc(-c2ccc(O)cc2)n1Cc1ccccc1	–	–	–	64.0	–
COc1ccc(C2(CNC(=O)Cc3ccccc3)CCCC2)cc1OC	–	–	–	62	–
COCCNC(=O)C(C)Oc1ccc(Cl)cc1Cl (stereo not drawn)	–	–	–	94.2	–
CCOC(=O)Cc1csc(NC(=O)CC)n1	–	–	–	–	–
O=C(CCn1[nH]c(=O)c2ccccc2c1=O)OC1CCCCC1	–	–	–	80.7	–
COC(=O)C1=C(C)NC(=O)CC1c1cc(Br)ccc1F (stereo not drawn)	–	–	–	–	–
C=CCN(c1ccccc1)S(=O)(=O)c1cccc(C(=O)O)c1	–	–	–	–	–
COc1ccccc1N1CCN(S(=O)(=O)c2ccc3c4c(cccc24)C(=O)N3)CC1	–	·	–	–	–
CC(C)c1cc(NCC2CCCO2)n2c(nc3ccccc32)c1C#N (stereo not drawn)	–	–	73.4	–	–
O=C(CCC1CCCC1)NC1CCCCC1	–	–	–	57	–
SMILES	CYP2C9 act	EphB4 antag	CYP2C9 inh	CYP2C19 inh	CYP2C19 act
COc1ccccc1N1CCN(C(=O)c2ccoc2C)CC1	–	–	–	74	–
COc1ccccc1C(c1nnnn1C1CCCC1)N1CCN2CCCC2C1 (stereo not drawn)	–	–	85	–	–
CCCCC(CC)CNC(=O)c1cccs1 (stereo not drawn)	–	–	90.9	87.8	–
Cc1ccc(S(=O)(=O)/N=C(\CSC(N)=O)Nc2ccccc2)cc1	–	–	–	–	–
O=C(Nc1sc2c(c1C(=O)NCC1CCCO1)CCCC2)c1cccs1 (stereo not drawn)	–	–	–	–	–
COc1ccc(C(=O)NCc2ccc(C)cc2)cc1S(=O)(=O)N1CCCc2ccccc21	–	–	74	67	–
CCOC(=O)c1nnn(CC(=O)Nc2cccc(OC)c2)c1C(=O)OCC	–	–	58.7	–	–
O=C(Cn1c(=O)oc2ccccc21)N(Cc1ccccc1)C1CCS(=O)(=O)C1 (stereo not drawn)	–	–	–	–	–
CCCCCc1ccc(CC(=O)Nn2c(C)nc3ccccc3c2=O)cc1	–	–	95	60	–
Cc1ccc(NC(=O)C2CCN(C(=O)NC3CCCCC3)CC2)cc1	·	–	·	·	·
O=S(=O)(C/C(=C/CO)S(=O)(=O)c1ccccc1)c1ccccc1	–	–	–	–	–
OCCN1CCN(c2ncnc3nc[nH]c23)CC1	–	·	–	–	–
O=C(COC(=O)C1CC1)c1c[nH]c2ccccc12	–	–	–	–	–
O=[N+]([O-])c1cc(/C=N/O)ccc1SCc1ccccc1	–	–	–	–	–
COCC(C)n1c(SCC(=O)N2CCCCC2)nc2ccccc2c1=O (stereo not drawn)	–	·	54	–	–
O=C1CC(c2ccccc2)CCc2sccc2N1 (stereo not drawn)	–	–	–	65.8	–
Cc1nn(CC(=O)Nc2sc3c(c2C#N)CCC(C(C)(C)C)C3)c(C)c1[N+](=O)[O-] (stereo not drawn)	–	–	–	–	–
CCCCCn1c(CN(C)Cc2ccccc2)nc2c1c(=O)n(C)c(=O)n2C	–	–	100	82	–
Cc1c(C(=O)N2CCOCC2)sc2ncnc(N3CCc4ccccc4C3)c12	–	–	65	–	–
O=C(Nc1ccc(N2CCCCC2)cc1)c1ccc2c(c1)OCCO2	–	–	–	–	–
COc1ccc(-n2nnnc2SCC(=O)c2ccc(O)c(O)c2)cc1	–	–	–	–	–
Cc1ccc(S(=O)(=O)NCCSc2nnnn2-c2cc(C)ccc2C)cc1	–	–	–	61.2	–
CC1Cc2ccccc2N1C(=O)CCN1C(=O)C2C3C=CC(C3)C2C1=O (stereo not drawn)	–	–	–	–	–
CCOc1ccccc1C(=O)n1nc(C)cc1C	–	–	–	–	–
O=C(CSc1n[nH]c(=O)[nH]c1=O)c1ccccc1	–	–	–	–	–
SMILES	CYP2C9 act	EphB4 antag	CYP2C9 inh	CYP2C19 inh	CYP2C19 act
Cc1cc(C(=O)N/N=C2\CC(=O)CC(C)(C)C2)n[nH]1	–	–	–	–	–
CCNc1nc(SC(C)C(=O)Nc2ccccc2)nc(N2CCOCC2)n1 (stereo not drawn)	–	–	56	–	–
CCOC(=O)N1CCN(C(=O)c2ccccc2NC(=O)c2ccc(OC)cc2)CC1	–	–	–	–	–
CCc1ccc2[nH]c(=O)c(CN(Cc3nnnn3C3CCCC3)C3CCCCC3)cc2c1	–	·	82.3	76.4	–
COc1ccc(S(=O)(=O)N2CCC(C(N)=O)CC2)cc1	·	–	·	·	·
CCC(=O)N1CCN(C(=O)CC)C1c1ccccc1	–	–	–	–	–
CC(C)(C)n1cnc2cc(NS(=O)(=O)c3ccc(Br)cc3)ccc21	–	–	99	100	–
Nc1c(C(=O)N2CCCCC2)sc(=S)n1-c1ccccc1	–	–	–	–	–
COc1ccc(C2C(C(C)=O)=C(C)N=c3s/c(=C\c4ccco4)c(=O)n32)c(OC)c1 (stereo not drawn)	–	–	78	53	–
Cc1ccc(C(=O)N/C(=C/c2ccco2)C(=O)Nc2cccc(C)c2)cc1	–	–	90	51	–
Cc1cc(=O)[nH]c(-n2[nH]c3c(c2=O)CCCC3)n1	–	–	–	–	–
O=S(=O)(NCc1ccc(Cl)cc1)c1ccc(Cl)nc1	–	–	–	90	–
COc1cc(C)c(C(C)C)cc1S(=O)(=O)n1cnc(C)c1	–	·	–	–	–
